Bioassay records deposited in PubChem by The Scripps Research Institute Molecular Screening Center.
The list is not random: actives were taken first. Their share in the collection is about 2%.
LYPLA1 counter – blocks human lysophospholipase 1, a PME1 counter-screen. O75608. recombinant LYPLA1, FP-Rh probe fluorescence polarization. inhibition, % at 5.9 µM. 320,000 compounds, 0.16% hits;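 active = inhibition above the mean of all tested compounds plus 3 SD, set per campaign, cut at about 14% in these data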;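 also: inhibitors block serine hydrolase probe labeling of LYPLA1 so polarization falls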
LYPLA2 inh – counter-screen for PME1 inhibitors: inhibitors of human LYPLA2; AID 2177; recombinant LYPLA2, FP-Rh probe fluorescence polarization; inhibition, % at 5.9 µM; 320,000 compounds, 0.38% hits; O95372;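 active = inhibition above the screen-wide mean plus 3 SD, limit set per campaign, cut at about 26% in these data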
Target sequence (O95372 whole entry, looked up): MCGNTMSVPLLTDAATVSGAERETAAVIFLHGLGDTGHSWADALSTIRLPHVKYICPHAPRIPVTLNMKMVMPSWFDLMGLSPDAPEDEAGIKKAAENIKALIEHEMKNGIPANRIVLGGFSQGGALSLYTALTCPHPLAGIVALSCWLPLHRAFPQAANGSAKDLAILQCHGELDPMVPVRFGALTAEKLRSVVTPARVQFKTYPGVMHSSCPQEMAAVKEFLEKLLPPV
PME-1 inh – blocks human protein phosphatase methylesterase 1; 320,000 compounds, 0.53% hits; inhibition, % at 5.9 µM; recombinant PME-1, FP-Rh probe fluorescence polarization;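 active = inhibition above the campaign mean of all compounds plus 3 SD, cut at about 26% in these data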;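 also: competitive labeling of PME-1 active site by serine hydrolase directed probe; inhibitors block probe labeling so polarization falls and inhibition rises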
Fam108B inh – Fam108B inhibition, counter-screen for RBBP9 inhibitors; recombinant Fam108B, FP-Rh probe fluorescence polarization; inhibition, % at 9.51 µM; 300,000 compounds, 0.33% hits;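 active = inhibition above the screen mean inhibition plus 3 SD, computed separately per campaign, cut at about 18% in these data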;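 also: inhibitors lower polarization as less probe binds the enzyme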
GSTO1 counter – GSTO1 inhibition, counter-screen for RBBP9 inhibitors. recombinant GSTO1, activity-based probe fluorescence polarization. inhibition, % at 5.96 µM. 300,000 compounds, 1.1% hits;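 active = inhibition above the campaign mean inhibition plus 3 SD, cut at about 35% in these data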
Target sequence (P78417 whole entry, looked up): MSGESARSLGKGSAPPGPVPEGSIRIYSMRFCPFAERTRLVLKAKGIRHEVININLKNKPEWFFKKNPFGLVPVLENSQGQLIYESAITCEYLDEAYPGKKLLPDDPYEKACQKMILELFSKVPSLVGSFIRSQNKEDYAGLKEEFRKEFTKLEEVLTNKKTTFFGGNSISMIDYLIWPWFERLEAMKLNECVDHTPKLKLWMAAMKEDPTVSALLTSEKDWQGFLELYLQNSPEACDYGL
PREPL inh – inhibitors of human prolyl oligopeptidase-like enzyme PREPL | recombinant PREPL, fluorescence polarization activity-based probe | inhibition, % at 5.96 µM | 320,000 compounds, 0.68% hits | AID 2751
Fam108b inh conf – Fam108b (mouse) hydrolase inhibition, confirmation assay; inhibition, % at 9.51 µM; recombinant Fam108b, FP-Rh probe fluorescence polarization; AID 1978; shares compounds with Fam108B inh; 930 compounds, 44% hits;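 active = inhibition above a limit from the primary screen, the mean over all compounds plus 3 SD, cut at about 19% in these data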;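 also: inhibitors free the probe so polarization falls as inhibition rises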
Fam108b ABPP HTS – inhibits mouse Fam108b in gel-based ABPP. recombinant Fam108b, fluorophosphonate probe. shares compounds with Fam108B inh. 260 compounds, 44% hits. inhibition, % at 20 µM; in the data active = inhibition above about 40%
GSTO1 inh conf – GSTO1 (human) inhibition, confirmation. shares compounds with GSTO1 counter. recombinant GSTO1, probe fluorescence polarization. inhibition, % at 5.96 µM. 2,400 compounds, 54% hits;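 active = inhibition above the primary screen's cutoff, its mean inhibition plus 3 SD, cut at about 35% in these data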;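 also: loss of polarization as inhibitors block binding of rhodamine sulfonate ester activity probe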
LYPLA1 confirm – LYPLA1 (human) inhibition, confirmation counter-screen; shares compounds with LYPLA1 counter; recombinant LYPLA1, FP-Rh probe fluorescence polarization; inhibition, % at 5.9 µM; 480 compounds, 69% hits;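 active = mean inhibition across replicates above the hit cutoff set in the primary screen, cut at about 15% in these data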;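 also: loss of FP-Rh probe labeling of LYPLA1 seen as lower polarization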
LYPLA2 confirm – LYPLA2 (human) inhibition, confirmation counter-screen | inhibition, % at 5.9 µM | 1,100 compounds, 72% hits | shares compounds with LYPLA2 inh | recombinant LYPLA2, FP-Rh probe fluorescence polarization;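 active = mean inhibition across replicates above the hit cutoff set in the primary screen, cut at about 26% in these data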;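 also: blocked labeling of the enzyme by serine hydrolase FP-Rh probe lowers polarization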
PREPL confirm – human PREPL inhibition, confirmation; shares compounds with PREPL inh; recombinant PREPL, fluorescence polarization activity probe; inhibition, % at 5.96 µM; 2,000 compounds, 67% hits; AID 2803
Of the large screens only hits and unclear results are named; the others gave an inactive call (follow-up assays come after a bar, where shown). Rule as the data show it, unless noted: active = inhibition above about 43%; inactive = the rest.

COc1cccc(Cn2c(N)c(C#N)c3nc4ccccc4nc32)c1OC	GSTO1 counter 41 | GSTO1 inh conf inactive
N=C1/C(=C\c2ccc(OC(=O)c3ccc(F)cc3)cc2)C(=O)N=C2SC(N3CCCC3)=NN12	none
CCn1c(=O)c(=O)[nH]c2cc(C(=O)NC(C)c3ccc(S(N)(=O)=O)cc3)ccc21 (centres undefined)	none
CCOc1ccc(N(CCCCO)C(=S)NC(=O)c2ccc(C)c(Br)c2)cc1	GSTO1 counter 47 | GSTO1 inh conf inactive
CCN(CC)c1ccc(/C=C2/C(=O)N(c3ccc([N+](=O)[O-])cc3)N=C2N2CCOCC2)cc1	none
O=C(Nc1ccccc1)c1ccc2nc(-c3ccco3)c(-c3ccco3)nc2c1	Fam108B inh 48, GSTO1 counter 57 | Fam108b inh conf inactive | GSTO1 inh conf inactive
COc1ccc(C2=NN(S(C)(=O)=O)C(c3ccc4nccnc4c3)C2)cc1 (centres undefined)	none
O=C(NCCc1ccccc1)c1ccc2c(=O)[nH]c3c(C(=O)NCC4CCCO4)sc(=S)n3c2c1 (centres undefined)	Fam108B inh 34, PREPL inh 93 | Fam108b inh conf 35 | Fam108b ABPP HTS inactive | PREPL confirm 90
CCOc1ccc(CCNS(=O)(=O)c2ccc3c(c2)N(C(C)=O)CCO3)cc1OCC	none
O=C(CCl)N1N=C(c2cccs2)CC1c1ccco1 (centres undefined)	GSTO1 counter 92 | GSTO1 inh conf 100
CC(C)CC(NS(=O)(=O)c1cccc(C(=O)O)c1)C(=O)O (centres undefined)	GSTO1 counter 51 | GSTO1 inh conf inactive
CC(=NNC(=O)c1cccc(Cl)c1)C1C(=O)c2ccccc2C1=O	none (no result: LYPLA1 counter, LYPLA2 inh, PME-1 inh, Fam108B inh, GSTO1 counter, PREPL inh) | Fam108b ABPP HTS inactive
Cc1ccc(OCCn2cc(/C=N/NC(=O)c3ccncc3)c3ccccc32)cc1	LYPLA2 inh 38, PME-1 inh 69, Fam108B inh 34, PREPL inh 52 | Fam108b inh conf inactive | PREPL confirm 65
CCCCNC(=O)Oc1c(Br)cc2sc(=O)oc2c1Br	Fam108B inh 26, GSTO1 counter 66 | Fam108b inh conf inactive | GSTO1 inh conf inactive
COc1ccc(-c2oc(NC(=O)CCl)c(C#N)c2-c2ccc(OC)cc2)cc1	PME-1 inh 42, Fam108B inh 22, GSTO1 counter 76 | Fam108b inh conf 34 | Fam108b ABPP HTS inactive | GSTO1 inh conf 86
c1coc(-c2nc(-c3ccco3)c(-c3ccco3)nc2-c2ccco2)c1	Fam108B inh 71, GSTO1 counter 80, PREPL inh 71 | Fam108b inh conf inactive | GSTO1 inh conf 37
CN1C(=O)/C(=C/c2ccc(-c3ccccc3[N+](=O)[O-])o2)SC1=Nc1ccc(Cl)c(C(=O)O)c1	Fam108B inh 30, GSTO1 counter 72 | Fam108b inh conf inactive | GSTO1 inh conf 79
Cc1cc(C)nc(NS(=O)(=O)c2ccc(NC(=O)CSc3nc(-c4ccccc4)c(C#N)c(=O)[nH]3)cc2)n1	none
O=C1C(Cl)=C(NCc2cccnc2)C(=O)c2ccccc21	GSTO1 counter 76.8 | GSTO1 inh conf 57.0
O=C(OCC(=O)N1CCCC1=O)C1COc2ccccc2O1 (centres undefined)	none
Cc1cc(C(=O)N2CCC(Cc3ccccc3)CC2)c(C)o1	none
Cc1cc(C)c2c(CCl)cc(=O)oc2c1	GSTO1 counter 65 | GSTO1 inh conf 97
Cc1cc(C)c(Nc2cc(S(=O)(=O)O)c(N)c3c2C(=O)c2ccccc2C3=O)c(C)c1	LYPLA1 counter 55, LYPLA2 inh 27, PME-1 inh 64, Fam108B inh 70, GSTO1 counter 80, PREPL inh 57 | Fam108b inh conf 93 | GSTO1 inh conf 88
O=C1NC(=O)/C(=C/c2cccc3ccccc23)S1	none
CCOc1ccccc1NC(=O)COC(=O)c1cnc(C)cn1	none (no result: Fam108B inh, GSTO1 counter)
COc1cc(Br)c(/C=C/c2ccc3cccc(O)c3n2)cc1OC	none
O=C(CCl)N1N=C(c2ccco2)CC1c1ccco1 (centres undefined)	GSTO1 counter 90 | GSTO1 inh conf 97
C=CCn1c(N)cc(=O)nc1SC(C)C(=O)Nc1ccc(C(=O)OCC)cc1 (centres undefined)	none
Cc1ccc(S(=O)(=O)Nc2ccccc2C(=O)N2CCCCC2)cc1	none
Oc1c(Cl)cc(CN2CCCCC2)c2cccnc12	none
Cc1cc(O)ccc1N=Cc1c(C(F)(F)F)[nH][nH]c1=O	LYPLA1 counter 71, LYPLA2 inh 86, PME-1 inh 89, Fam108B inh 31, GSTO1 counter 94, PREPL inh 70 | Fam108b inh conf inactive | LYPLA1 confirm inactive | LYPLA2 confirm inactive | PREPL confirm inactive
Oc1[nH]c2c(Cl)cc(Cl)cc2c1N=NC(=S)NCC1CCCO1 (centres undefined)	GSTO1 counter 51 | GSTO1 inh conf inactive
CCC(=O)NC1=C(NC(C)c2ccccc2)C(=O)c2ccccc2C1=O (centres undefined)	none
O=C(NCCO)Nc1ccc2nc(-c3ccco3)c(-c3ccco3)nc2c1	Fam108B inh 68, GSTO1 counter 65 | Fam108b inh conf 45 | Fam108b ABPP HTS inactive | GSTO1 inh conf 42
c1ccc2c(c1)nnn2-c1ncnc2sc3c(c12)CCCC3	none
Fc1ccccc1NC(=S)NCc1ccc2c(c1)OCO2	none
COc1ccc(/C=N/NC(=O)c2ccn[nH]2)cc1CSc1ccccn1	GSTO1 counter 47 | GSTO1 inh conf inactive
COc1ccc2nc(-c3ccco3)c(-c3ccco3)nc2c1	Fam108B inh 21, GSTO1 counter 72 | Fam108b inh conf 54 | Fam108b ABPP HTS inactive | GSTO1 inh conf 41
CC(C)COC(=O)N1CCN(S(=O)(=O)c2ccc3c(c2)CCC3)CC1	none (no result: Fam108B inh, GSTO1 counter)
CC(NC(=O)c1ccnn1C)C1CCCO1 (centres undefined)	none
COc1cccc2c1NC(C(=O)O)C1CC=CC21 (centres undefined)	Fam108B inh 53, GSTO1 counter 61 | Fam108b inh conf inactive | GSTO1 inh conf 46
COC(=O)c1ccc(=O)c2nc3/c(=C/O)c(O)cc(=O)c3[nH]c12	Fam108B inh 33, GSTO1 counter 75 | Fam108b inh conf 49 | GSTO1 inh conf 71
